Sampled rows, rich in hits. Any-hit rate of the full collection: about 3.8%.
M18AAP inhibitor = PfM18AAP enzyme inhibition | recombinant PfM18AAP, H-Glu-NHMec fluorogenic cleavage | inhibition, % at 7.35 µM | 290,000 tested, 1.2% active | AID 1822;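 active = inhibition above the campaign mean inhibition over all tested compounds plus 3 SD, cut at about 28% in these data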;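 also: 0% = plate median of test compound wells and 100% = 2 mM ZnCl2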
DSG3 Ab inh = inhibitors of pemphigus antibody binding to human desmoglein-3. binding (percent of control), % at 10 µM. 310,000 tested, 0.48% active. DSG3-coupled beads, scFv-anti-DSG3-GFP binding, flow cytometry; active compounds read low;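 active = binding more than 3 SD below its plate's average and above zero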;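 also: hits lower antibody fragment binding to DSG3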
PAFAH1B2 FP inh = PAFAH1B2 (human) inhibition. P68402. recombinant PAFAH1B2, FP-rhodamine activity probe, fluorescence polarization. inhibition, % at 3.39 µM. 340,000 tested, 1.2% active;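 active = inhibition above the mean of all tested compounds plus 3 SD, cut at about 24% in these data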;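 also: 0% = enzyme with DMSO and 100% = wells lacking PAFAH1B2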
Target sequence (P68402 whole entry, looked up): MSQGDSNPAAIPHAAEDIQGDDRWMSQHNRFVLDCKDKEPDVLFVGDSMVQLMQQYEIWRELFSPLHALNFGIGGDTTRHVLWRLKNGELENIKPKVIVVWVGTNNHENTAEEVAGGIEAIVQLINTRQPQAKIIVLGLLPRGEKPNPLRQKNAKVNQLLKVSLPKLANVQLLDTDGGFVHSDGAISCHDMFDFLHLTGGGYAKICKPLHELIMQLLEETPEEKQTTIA
pPAFAH inh = pPAFAH (human) enzyme inhibition; 330,000 tested, 1.5% active; recombinant pPAFAH, FP-rhodamine probe fluorescence polarization; Q13093; inhibition, % at 3.39 µM;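 active = inhibition above the mean inhibition across the screen plus 3 SD, cut at about 25% in these data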;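 also: inhibitors block binding of the rhodamine activity-based probe so polarization drops; 0% = enzyme with DMSO and 100% = wells lacking pPAFAH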
PAFAH1B3 inh = blocks human PAF acetylhydrolase 1B catalytic subunit 3 | recombinant PAFAH1B3, FP-rhodamine probe, fluorescence polarization | inhibition, % at 3.39 µM | 340,000 tested, 0.28% active | AID 492972;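 active = inhibition above the screen-wide average of all tested compounds plus 3 SD, cut at about 25% in these data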;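 also: 0% = enzyme with DMSO only and 100% = wells lacking PAFAH1B3 protein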
Target sequence (Q15102 whole entry, looked up): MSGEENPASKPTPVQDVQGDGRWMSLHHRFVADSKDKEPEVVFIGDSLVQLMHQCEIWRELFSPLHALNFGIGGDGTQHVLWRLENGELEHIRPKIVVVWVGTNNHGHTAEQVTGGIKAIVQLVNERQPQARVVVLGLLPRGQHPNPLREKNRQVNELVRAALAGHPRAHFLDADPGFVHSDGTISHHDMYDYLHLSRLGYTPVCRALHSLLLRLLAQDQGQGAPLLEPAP
PAFAH2 inh = PAFAH2 (human) inhibition | Q99487 | recombinant PAFAH2, FP-rhodamine activity probe, fluorescence polarization | inhibition, % at 3.39 µM | 340,000 tested, 0.99% active;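 active = inhibition above the mean over all tested compounds plus 3 SD, cut at about 30% in these data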;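 also: inhibitors block probe labeling of enzyme so polarization drops; 0% = enzyme with DMSO and 100% = wells lacking PAFAH2 protein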
PAFAH2 confirm = PAFAH2 (human) inhibition, confirmed; shares compounds with PAFAH2 inh; recombinant PAFAH2, FP-rhodamine activity probe, fluorescence polarization; inhibition, % at 3.39 µM; 2,300 tested, 65% active;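 active = mean inhibition over three repeats above a set limit taken from the earlier primary screen, cut at about 30% in these data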;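 also: inhibitor blocks binding of rhodamine activity probe so polarization falls; 0% = enzyme with DMSO and 100% = wells lacking PAFAH2 protein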
* marks the source's active call; other numbers are inactive results; · = no result shown.

SMILES	M18AAP inhibitor	DSG3 Ab inh	PAFAH1B2 FP inh	pPAFAH inh	PAFAH1B3 inh	PAFAH2 inh	PAFAH2 confirm
O=C(NC12CC3CC(CC(C3)C1)C2)c1cncc(O)c1	7	100	22	3	18	38*	20
O=C(Nc1ccc(C(F)(F)F)cc1)C1CCCCN1S(=O)(=O)c1ccccc1 (configuration not stated)	·	95	3	1	3	4	·
C=CCc1ccccc1Oc1cc(F)nc(N)n1	0	116	-2	3	6	-2	·
Cc1ccc(C)c(S(=O)(=O)Nc2ccc3oc(C)c(C(=O)O)c3c2)c1	2	85*	-1	24	7	38*	14
C[C@H](CO)N1C[C@H](C)[C@@H](CN(C)S(=O)(=O)c2ccc3c(c2)OCCCO3)OCc2cn(nn2)CCCC1=O	·	104	·	·	·	·	·
CCc1ccccc1NC(=O)CNC(=O)CCC(=O)c1cc(C)sc1C	·	103	·	·	·	·	·
Cc1ccc(S(=O)(=O)N2CCCCC2)cc1NC(=O)COC(=O)c1c(F)cccc1F	-1	103	-3	6	7	38*	23
Cc1ccc(C(=O)COC(=O)c2cccs2)cc1	-5	105	2	2	9	30*	21
Nc1cccc(C(=O)OCC(=O)NC2CCCc3ccccc32)c1 (configuration not stated)	3	92	-3	11	4	53*	28
COc1ccc(NC(=O)c2ccc(-c3nn(C)c(=O)c4ccccc34)cc2)cc1	0	95	0	3	19	35*	8
COc1ccc2oc(C(=O)OCC(=O)NC3CCS(=O)(=O)C3)c(C)c2c1 (configuration not stated)	·	109	·	·	·	·	·
COc1cccc(-c2cc(C(=O)NN3CCOCC3)c3ccccc3n2)c1	-2	99	-1	-2	3	7	·
CN(C)c1ccc(C(=O)OCC(=O)c2cccs2)cc1	-2	102	-1	3	3	71*	76*
O=C(O)CSc1nnc(-c2cccc(S(=O)(=O)N3CCOCC3)c2)n1-c1cccc(Cl)c1	0	90	1	-2	4	-4	·
CCOC(=O)N1CCN(C(=O)N2CCOCC2)CC1	2	107	7	1	12	7	·
O=C(COC(=O)C1CC2CCCC(C1)C2=O)Nc1ccc(Cl)cn1 (configuration not stated)	·	88	5	7	1	47*	25
O=C(COC(=O)/C=C/c1cccc(C(F)(F)F)c1)NC1CCCCCC1	·	99	1	-4	3	31*	43*
COc1cc(NCCCn2ccc(NC(=O)OCc3ccccc3)nc2=O)cc(OC)c1OC	·	105	-2	·	-2	-3	·
O=C(COC(=O)c1ccco1)NCc1ccc(Cl)cc1Cl	·	·	4	-3	7	69*	51*
O=C(COC(=O)/C=C/c1ccc(C(F)(F)F)cc1)NC1CC1	·	96	3	-1	5	18	·
O=C(COC(=O)c1ccc2c(c1)OCCO2)NCCC1=CCCCC1	5	·	-1	17	2	58*	47*
Cc1ccc(S(=O)(=O)N2CCOCC2)cc1C(=O)OCC(=O)c1ccc[nH]1	·	·	3	11	6	11	·
Cc1ccc(C)c(NC(=O)CN(C)C(=O)c2ccccc2OCc2ccccc2Cl)c1	·	102	6	4	6	1	·
COc1ccc(NS(=O)(=O)c2cc([N+](=O)[O-])ccc2N/N=C\c2c(C)[nH]c3ccccc23)cc1	-7	126	3	6	-1	3	·
CCSC1=NSC2=NC(=O)/C(=C\c3coc4ccccc4c3=O)C(=N)N12	7	·	11	7	7	33*	21
SMILES	M18AAP inhibitor	DSG3 Ab inh	PAFAH1B2 FP inh	pPAFAH inh	PAFAH1B3 inh	PAFAH2 inh	PAFAH2 confirm
Cc1cccc(N(Cc2ccccc2)C(=O)CN2C(=O)NC3(CCCC3)C2=O)c1	·	99	7	-4	2	1	·
Cc1ccc(C(=O)OCC(=O)NCCC2=CCCCC2)cc1N	3	112	6	9	0	2	·
O=C1c2[nH]c3ccccc3c2CC1N1C(=O)c2ccccc2C1=O (configuration not stated)	·	100	·	·	·	·	·
Cc1ccc(NC(=O)COC(=O)/C=C/c2cccs2)c(C)c1	2	135	2	7	12	56*	42*
Cc1c(Cl)cnc(NC(=O)COC(=O)C2CC2)c1Cl	·	91	5	18	6	44*	28
O=c1c2ccccc2[nH]c(=S)n1CCCN1CCOCC1	17	·	4	7	0	6	·
CN(CC(=O)Nc1ccc(F)c(F)c1F)C(=O)C1CCCO1 (configuration not stated)	·	107	1	-1	3	1	·
COC1OC(COC(=O)c2ccccc2)C(OC(=O)c2ccccc2)C1OC(=O)c1ccccc1 (configuration not stated)	-15	105	3	-3	-14	3	·
O=C(O)c1cccc(-n2cccc2/C=C\[N+](=O)[O-])c1	11	116	1	15	-2	-3	·
Nc1[nH]n2c(=O)c3c(nc2c1N=Nc1ccc(Cl)cc1)CCCC3	-4	89	10	10	6	40*	25
O=C(COC(=O)c1ccccc1)NC1CCCCCC1	·	123	4	7	8	86*	78*
CN(C)S(=O)(=O)c1cc(NC(=O)COC(=O)/C=C/c2ccco2)ccc1Cl	7	95	-9	7	0	58*	70*
O=C(COC(=O)c1ccc(Br)o1)Nc1ncc(Cl)cc1Cl	-1	101	-1	13	0	12	·
Cc1sc2nc(-c3ccco3)oc(=O)c2c1C	2	·	0	-2	11	62*	47*
COc1cc(OC)c(N(C)S(=O)(=O)c2cccc(C(=O)OCC(=O)N(C)C3CCCCC3)c2)cc1Cl	·	106	0	·	-7	40*	27
CCOc1cc(C(=O)OCC(=O)c2c[nH]c3ccccc23)ccc1OCC(=O)N1CCOCC1	7	·	-1	5	5	45*	33*
O=C1Nc2ccccc2C1(O)C/C(=N/O)c1ccccc1 (configuration not stated)	-4	96	5	-1	9	2	·
O=C(COC(=O)c1n[nH]c2ccccc12)Nc1cccc(S(=O)(=O)N2CCOCC2)c1	-1	96	-2	·	10	50*	32*
COc1cc(Cl)c(C)cc1NC(=O)COC(=O)c1ccc(CN2CCCC2=O)cc1	·	96	-6	9	0	43*	23
Cc1ccc(Cl)cc1NC(=O)COC(=O)c1ccc(CN2CCCC2=O)cc1	·	105	0	4	5	60*	43*

Assay outcomes as filed in PubChem.
